Inconclusive results are not listed. Unmarked numbers belong to inactive results. Activity calls are given as the source filed them. Calls come from the whole dose curve; as a rule, active = well fitted curve in the direction sought with a large enough effect in the repeat runs; inconclusive = weak or mixed curves; inactive = no such curve, though single readings can be large; an effect the other way counts as inactive or inconclusive.
% is set by controls: 0 for no effect and ±100 for the full control effect.

A short description of one assay: qHTS assay to identify small molecule antagonists of the retinoic acid receptor (RAR) signaling pathway (AID 1159552; note: nearly all actives have a fitted effect of over 50% in size). The settings on record: C3RL4 RARE luciferase reporter, retinol-stimulated, 6 h; series mostly up to 92.4 µM; activity, negative = inhibition: at the top concentration. The method, boiled down: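 Readout: luciferase luminescence, 30 min post-reagent at RT. Setup: C3RL4 RARE reporter cells, compounds plus retinol 1 uM final, 6 hr incubation at 37 C and 5% CO2.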
Regarding `O=C(O)c1cc(=O)[nH]c(=O)[nH]1`, the “activity, negative = inhibition” value is 37.4%.

On to `C1COCCN1`, for which the Potency result is “inactive”.

For `CN1CCOCC1`, the Potency result is “inactive”.

As to `COc1ccc(-c2coc3cc(O)cc(O)c3c2=O)cc1`, the Potency result was “inactive”.

For the compound `Nc1ccc(N)c(Cl)c1`, the “activity, negative = inhibition” value was -3.19%.

With `C=CCNCC=C`, the Potency entry is “inactive”.

With `C=CC(C)(O)CCC=C(C)C` (stereo unspecified), the Potency entry is “inactive”.

`CCO[Si](CCCNC(N)=O)(OCC)OCC`: the “activity, negative = inhibition” value was 5.3%.

A further assay in a line: qHTS assay to identify small molecule agonists of the retinoic acid receptor (RAR) signaling pathway (AID 1159553). Note: potency is the fitted concentration of half-maximal effect. The conditions noted are these: C3RL4 RARE luciferase reporter, agonist, 6 h; activation: at 73.3 µM (top of the series) unless noted. An outline of the steps: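 Cell line C3RL4, RARE luciferase reporter. Treatment: compounds in DMSO, 6 hr, 37 C, 5% CO2, after overnight plating. Detection: luminescence, 30 min RT after reagent.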
With `O=C(O)c1cc(=O)[nH]c(=O)[nH]1`, the “activation” value was 0.344%.

Take `C1COCCN1`: the “activation” value was -0.0048% [at 94.8 µM].

For the compound `O=[Se](O)O`, the Potency entry is “inactive”.

With `CC[C@]12CCCN3CCc4c(n(c5ccccc45)[C@@](O)(C(=O)OC)C1)[C@@H]32`, the Potency result was “inactive”.

`COc1ccc(-c2coc3cc(O)cc(O)c3c2=O)cc1`: the Potency is 686 nM (active).

With `O=Cc1ccccc1C=O`, the “activation” value is -1.95%.

On to `Nc1ccc(N)c(Cl)c1`, for which the Potency entry was “inactive”.

Take `Oc1c(Cl)ccc(Cl)c1Cl`: the Potency result was “inactive”.

`C=CCNCC=C`: the Potency entry was “inactive”.

For `CCO[Si](CCCNC(N)=O)(OCC)OCC`, the Potency result was “inactive”.

The next assay in a line: qHTS assay to identify small molecule antagonists of the estrogen related receptor (ERR) signaling pathway - cell viability counter screen (AID 1224818). The settings on record: ERR reporter cell line viability counter screen; series mostly up to 46.1 µM; viability change, negative = cytotoxic: at the top concentration. The method, boiled down:
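Here, ERR cells are plated at 2,000 cells per well, allowed 6 h to attach, and treated with compounds in DMSO for 17.5 h at 37 C. CellTiter-Fluor is then added and fluorescence read after 30 min.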
`NCCS(=O)(=O)O`: the “viability change, negative = cytotoxic” value was 11.2%.

On to `CNC[C@H](O)c1ccc(O)c(O)c1`, for which the “viability change, negative = cytotoxic” value was 5.3%.

As for `CC(C)[N+](C)(CCOC(=O)C1c2ccccc2Oc2ccccc21)C(C)C`, the “viability change, negative = cytotoxic” value is 10.5%.

On to `Cc1ccc(/C(=C\CN2CCCC2)c2ccccn2)cc1`, for which the “viability change, negative = cytotoxic” value is -6.83%.

Another assay in a line: qHTS assay to identify small molecule antagonists of the estrogen related receptor signaling pathway with the pleiotropic PPARgamma coactivator (PGC) cell viability counter screen (AID 1224822). The conditions noted are these: ERR/PGC reporter cell line viability counter screen; series mostly up to 46.1 µM; viability change, negative = cytotoxic: at the top concentration. An outline of the steps: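 qHTS format, DMSO compound stocks pin-transferred onto PGC/ERR cells 6 h after plating; 17.5 h exposure at 37 C, then CellTiter-Fluor fluorescence.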
Background: Quantitative high-throughput screening tests each substance at several concentrations.
With `NCCS(=O)(=O)O`, the “viability change, negative = cytotoxic” value is 5.26%.

As to `CNC[C@H](O)c1ccc(O)c(O)c1`, the “viability change, negative = cytotoxic” value was 5.91%.

Take `CC(C)[N+](C)(CCOC(=O)C1c2ccccc2Oc2ccccc21)C(C)C`: the “viability change, negative = cytotoxic” value was 8.09%.

On to `Cc1ccc(/C(=C\CN2CCCC2)c2ccccn2)cc1`, for which the “viability change, negative = cytotoxic” value was -0.0289%.

The values above are taken from PubChem BioAssay (Tox21).
